Screening results from PubChem.
A selection: hits, their analogues and other compounds. The true share with any hit is near 19%.
uPA generation = blocks generation of uPA at the cell surface. cell surface uPA generation assay, qHTS. Potency, µM (doses to about 38.3 µM), hits mostly inhibitors. 330,000 tested, 0.31% active. AID 540303; active = well fitted inhibition curve with a large enough effect; inconclusive = small, poorly fitted or top-dose-only effect; inactive = no such curve, though single readings can be large or run the other way; tested in mouse RAW 264.7 cells; also: nearly all actives have a fitted effect of over 55% in size
TDP1 cell CPT = growth inhibition of DT40 Tdp1-/-;hTDP1 cells with camptothecin (screen for TDP1 inhibitors) | AID 686979 | 420,000 tested, 12% active | Potency, µM (highest dose often 46.2 µM), most hits filed as inhibitors | chicken DT40 Tdp1-/-;hTDP1 cells + 20 nM CPT, ATP luminescence, 48 h; also: nearly all actives have a fitted effect of over 55% in size
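Cell growth measured by CellTiter-Glo luminescence after a minimum 48 h, 37 C compound exposure with 20 nM CPT in Tdp1-knockout DT40 cells stably expressing hTDP1, seeded 400/well; qHTS titration format.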
IL-1B inflam inh = inhibitors of inflammasome signaling (IL-1 beta secretion). 360,000 tested, 4.7% active. AID 743279. THP-1 LPS/ATP IL-1B secretion, AlphaLISA, 16 h; hits give low values. activity change, % at 57.5 µM; in the data active = activity change below about -50%; inconclusive = mostly about -30% to -49%
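Secreted IL-1B measured by AlphaLISA bead assay after 16 h compound exposure of THP-1 cells; compounds (final up to 57.5 uM) added 1 h before LPS (250 ng/mL) and ATP (1.25 mM) stimulation; lower signal means less secretion.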
HT1080-NT tox = kills 2HG-producing HT-1080-NT fibrosarcoma cells | HT-1080-NT fibrosarcoma viability, CellTiter-Glo ATP luminescence, 48 h | Potency, µM (doses to about 46.1 µM), hits mostly cytotoxic | 360,000 tested, 1.6% active;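 also: NT is the 2HG producing partner of a matched IDH1 knockdown line; nearly all actives have a fitted effect of over 55% in size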
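A 48-hour cytotoxicity screen used HT-1080-NT cells plated 2 hours before compound delivery. ATP-based CellTiter-Glo luminescence measured viability, normalized to DMSO and no-cell controls.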
DT40 TDP1 no CPT = qHTS for Inhibitors of human tyrosyl-DNA phosphodiesterase 1 (TDP1): qHTS in cells in absence of CPT; 420,000 tested, 15% active; Potency, µM (doses to about 46.2 µM), actives largely listed as inhibitors; DT40 Tdp1-/- hTDP1 cells, no CPT, ATP luminescence, 48 h; also: nearly all actives have a fitted effect of over 55% in size
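A cellular qHTS used chicken DT40 cells lacking endogenous Tdp1 but carrying stably transfected human TDP1. Compounds were applied without camptothecin, and cell growth kinetics were judged by ATP-dependent luminescence after ≥48 hr.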
HT1080 IDH1KD tx = kills HT-1080 cells with IDH1 knockdown | HT-1080 IDH1 knockdown viability, ATP luminescence, 48 h | Potency, µM (top dose mostly 46.1 µM), most hits filed as cytotoxic | 360,000 tested, 2% active | AID 686971
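In this qHTS, HT-1080 cells depleted of IDH1 are exposed for 48 h at 37 °C to compound titrations. Toxicity is scored from CellTiter-Glo luminescence, with DMSO as full viability and medium alone as none.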
Numbers stand for hits; – = inactive; ? = inconclusive; · = no result given; [ ] = remark or other dose. Unless noted, calls follow the shape of the dose curve; as a rule, active = well fitted curve in the direction sought with a large enough effect; inconclusive = small, poorly fitted or top-dose-only effect, or another doubt; inactive = no such curve, though single readings can be large; an effect the other way counts as inactive or inconclusive.

SMILES | uPA generation | TDP1 cell CPT | IL-1B inflam inh | HT1080-NT tox | DT40 TDP1 no CPT | HT1080 IDH1KD tx
Cc1noc(C)c1C(=O)N1CCC2(CCCN(C(c3ccccc3)c3ccccc3)C2)CC1 | · | ? | · | · | 23µM | ·
CCC(CC)NC(=O)C1CC(=O)N(CCc2ccc(F)cc2)C1 (configuration not stated) | – | – | – | – | – | –
O=C(CC1(O)C(=O)N(Cc2ccccc2)c2ccccc21)c1ccncc1 (configuration not stated) | – | 3.7µM | – | – | 3.7µM | –
COc1ccc(CCNC(=O)c2cc(S(=O)(=O)N3CCOCC3)ccc2N2CCCC2)cc1OC | – | – | – | – | – | –
COc1ccc(OC)c(NC(=O)C2(C)CCN2CCOc2ccccc2)c1 (configuration not stated) | · | 23.1µM | – | – | ? | –
COc1ccc(OC)c(-n2nnnc2SCC(=O)Nc2ccccc2N2CCOCC2)c1 | – | ? | – | – | ? | –
Cc1ccc(-c2nnc(N3CCN(S(C)(=O)=O)CC3)c3ccccc23)cc1 | – | – | -59 | – | – | –
COc1ccc(S(=O)(=O)N(Cc2nc(-c3ccc(Cl)cc3)no2)C2CCCCC2)cc1 | · | 21µM | · | · | 21µM | ·
COc1cccc(NC(CNS(=O)(=O)c2ccc(Cl)cc2)c2ccccc2)c1 (configuration not stated) | · | ? | · | · | 16µM | ·
CCOc1ccc(OCC)c(-c2c(=O)n(OCc3ccccc3Br)c3ccccc3[n+]2[O-])c1 | · | 10µM | – | – | 8.9µM | –
COc1ccc(S(=O)(=O)c2cn(C)c3cc(N4CCCC4)c(F)cc3c2=O)cc1 | · | ? | · | · | 23µM | ·
O=CNc1cc(-c2ccccc2Oc2ccccc2)cn2c(-c3ccc(F)cc3)cnc12 | · | ? | – | ? | 10.3µM | ?
CCc1nc2c(OCc3ccc(C(F)(F)F)cc3)cccn2c1N(C)C(=O)c1ccco1 | · | ? | – | – | ? | –
COc1ccc(C(=O)/C=C2\Sc3ccccc3N2C)cc1 | – | – | – | – | ? | –
Cn1c2ccccc2c2cc(/C=N/NC(=O)c3cc(O)cc(O)c3)ccc21 | – | ? | -86 | – | ? | –
CCOc1ccccc1CNS(=O)(=O)c1ccc(-c2cnc(C3CC3)o2)cc1 | 0.28µM | 0.82µM | – | 7.3µM | 0.65µM | 1.2µM
CCCNC(=O)Nc1ccc2c(c1)N(C)C(=O)c1ccccc1S2 | – | – | – | – | ? | –
CCN(CC)CCCNC(=S)N(CCO)Cc1cc2cc3c(cc2[nH]c1=O)OCCO3 | – | – | – | – | – | –
CC12Cc3ccc4ccccc4c3C=C1C[N+](C)(C)C2 (configuration not stated) | – | – | – | – | – | –
Cc1c(C)c(C)c2[nH]c(-c3ccc4c(c3)OCO4)nc2c1C | – | ? | – | ? | 18µM | –
CCOc1ccc(CN2CCN(Cc3[nH]c4ccccc4c3C)CC2CCO)cc1 (configuration not stated) | – | ? | -74 | – | ? | –
O=C(Nc1cccc([N+](=O)[O-])c1)c1ccc(N2CCCC2=O)cc1 | – | – | – | ? | – | –
O=C(Nc1cccc(S(=O)(=O)C(F)F)c1)c1ccc(S(=O)(=O)N2CCOCC2)cc1 | – | – | – | – | 18µM | –
CCOc1cc(CN2CCN(c3cccc(C(F)(F)F)c3)CC2)ccc1O | · | 16.4µM | – | – | 16.4µM | ?
O=c1[nH]c(/C(Cl)=C/c2cccc(F)c2)nc2cc(C(F)(F)F)ccc12 | – | ? | – | – | 23.1µM | –
SMILES | uPA generation | TDP1 cell CPT | IL-1B inflam inh | HT1080-NT tox | DT40 TDP1 no CPT | HT1080 IDH1KD tx
O=[N+]([O-])c1ccc(C=CC=Cc2ccccc2)cc1 | · | – | – | – | ? | –
CN1CCN(C(=O)/C(=C/c2ccccc2)c2ccccc2)CC1 | · | – | – | – | – | –
CCN1CCN(c2ccc(S(=O)(=O)N3CCCCC3)cc2NC(=O)c2cccc(Cl)c2)CC1 | – | – | ? | ? | ? | –
O=C(N/N=C/C(Br)=C/c1ccccc1)c1n[nH]c2c1CCC2 | ? | 2.6µM | – | ? | 4.1µM | 7.9µM
CN(Cc1ccccc1)c1ccc(C(CC(N)=O)NC(=O)Cc2cccc3ccccc23)cc1[N+](=O)[O-] (configuration not stated) | – | – | – | – | – | –
COc1ccccc1/C=C/C(C)=O | – | – | – | – | – | –
O=C(NCC(c1ccco1)N1CCc2ccccc2C1)c1cccc([N+](=O)[O-])c1 (configuration not stated) | – | ? | – | – | ? | –
O=S(=O)(NCC(c1ccco1)N1CCc2ccccc21)c1ccccc1 (configuration not stated) | – | 23.1µM | – | – | 18.4µM | –
COc1ccc(C=CC(=O)c2ccc([N+](=O)[O-])cc2)cc1 | – | – | – | – | – | –
C/C(=N\NC(=O)c1cc(O)ccc1O)c1cccc(NC(=O)c2ccc(Cl)cc2)c1 | – | ? | -86 | – | 18µM | ?
Oc1ccc(CN2CCN(c3ccccc3)CC2)c2cccnc12 | – | 5.17µM | – | 1.12µM | 3.26µM | 0.708µM
CN(/N=C/c1cc(Cl)ccc1O)C1=NS(=O)(=O)c2ccccc21 | – | 16µM | – | – | 18µM | –
CCOC(=O)c1ccc(N2C(=O)c3n[nH]c(C)c3C2c2ccc(OC)c(OC)c2)cc1 (configuration not stated) | – | – | – | – | ? | –
Cc1ccccc1OCc1nc(C#N)c(N2CCCC2)o1 | – | – | -58 | – | – | –
c1ccc(-n2cnc3cc(NCc4ccco4)ccc32)cc1 | – | ? | – | ? | ? | ?
O=C(Nc1cccc2ncccc12)c1cc([N+](=O)[O-])ccc1Cl | – | ? | -88 | ? | ? | –
COc1cc2c(cc1OC)C(c1ccccc1)N(C(=O)c1ccccc1)CC2 (configuration not stated) | – | ? | ? | – | ? | –
COc1ccc2[nH]c(=O)c(CN(CCO)S(=O)(=O)c3c(C)ccc4nsnc34)cc2c1 | – | – | – | – | – | –
Cc1cc(OCC(=O)N2CCN(c3ccccn3)CC2)cc(C)c1Br | – | ? | – | – | 16µM | –
CC(C)C[C@H]1CN(CCCC[C@H]2CNC(=O)C(=O)N2CCc2ccccc2)C(=O)C(=O)N1CCC1CCCCC1 | · | – | – | – | – | –
Cn1ccc2ccc(C3=CC(=O)C[C@H](c4ccc(F)cc4)C3)cc21 | – | 7.3µM | – | – | 18µM | –
